Hit rate of the full screen: of about 310,000 compounds, about 18,000 (5.8%) were called active. Not shown: some 22% with an inconclusive outcome. What follows is part of a selection rich in actives, with near analogues and random picks from the rest. Unmarked numbers belong to inactive results. The call rests on the fitted dose curve; in most records, active means well fitted inhibition curve with a large enough effect; inconclusive means small, poorly fitted or top-dose-only effect, or another doubt; inactive means no such curve, though single readings can be large or run the other way.
Experiment: Primary qHTS for delayed death inhibitors of the malarial parasite plastid, 48 hour incubation
Details: P. falciparum luciferase growth in erythrocytes; series mostly up to 28.7 µM; activity change, negative = inhibition: at the top concentration
Summary of the method: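 In quantitative HTS format, infected erythrocytes bearing luciferase-reporter parasites were treated for a single generation at 37 C. Luminescence after adding detection reagent served as the growth measure.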
`Cc1ccc(N2CCN(c3ccc([N+](=O)[O-])cn3)CC2)c(C)c1` showed an activity change, negative = inhibition of -8.92% [at 0.00184 µM].
For `Cc1ccc(C23CC4CC(CC(C(=O)NCC(=O)O)(C4)C2)C3)cc1`, the “activity change, negative = inhibition” value was 18.8%.
For `COc1ccc(CN2CCC(n3nccc3NC(=O)CCCc3ccccc3)CC2)cc1C`, the “activity change, negative = inhibition” value was -14.2%.
For `Cc1ccn2c(=O)c(C(=O)NCCC3=CCCCC3)c(O)nc2c1`, the “activity change, negative = inhibition” value was -26.9%.
For `CCOC(=O)c1sc(NC(=O)C2CSC3(C)CCC(=O)N23)nc1C` (stereo not given), the “activity change, negative = inhibition” value was -29.7%.
For `O=C(C1CCCN(S(=O)(=O)c2ccccc2)C1)N1CCN(c2ccc(F)cc2)CC1` (stereo not given), the Potency was 13.1 µM (active).
With `COCCN(Cc1ccccc1)C(=O)Cc1ccc(S(=O)(=O)N2CCOCC2)s1` the Potency was 10.4 µM (active).
In the case of `COC(=O)c1ccc(COc2ccc(C#N)cc2)o1`, the “activity change, negative = inhibition” value was 7.42%.
With `Cc1c(NS(=O)(=O)c2cc(C(=O)NCCc3ccc(F)cc3)cc(Cl)c2Cl)c(=O)n(-c2ccccc2)n1C` the “activity change, negative = inhibition” value was -17%.
In the case of `CCc1ccccc1OCC(=O)Nc1ccc2c(c1)OCCO2`, the “activity change, negative = inhibition” value was 101%.
With `COC(=O)c1ccc(C)c(NC(=O)C2CC(=O)N(C3CCCC(C)C3C)C2)c1` (stereo not given) the “activity change, negative = inhibition” value was -11.9%.
For `Cc1nnc(SCC(=O)N2CCN(c3ccccc3)CC2)n1-c1ccccc1`, the “activity change, negative = inhibition” value was -0.135%.
With `Cc1cc(NC(=O)CSc2nc3c(cc2C#N)CCCCC3)no1` the “activity change, negative = inhibition” value was 42.4%.
In the case of `C=CCn1c(SCc2ccccc2)nc2c1c(=O)[nH]c(=O)n2C`, the “activity change, negative = inhibition” value was 5.64%.
With `Cc1ccc(NC(=O)CN(C)C(=O)COC(=O)C(C)(C)Oc2ccc(Cl)cc2)cc1` the “activity change, negative = inhibition” value was 16.3%.
With `OC(CN=c1sc2ccccc2n1CC(O)COc1ccccc1)COc1ccccc1` (stereo not given) the Potency was 13.1 µM (active).
With `c1ccc(-c2cn3c(n2)CCc2ccc4cccnc4c2-3)cc1` the Potency was 10.4 µM (active).
For `O=C(OCC(=O)N1CCc2ccccc21)c1ccc([N+](=O)[O-])cc1`, the “activity change, negative = inhibition” value was -15.6%.
For `NC(=O)c1cc(-c2cccnc2)nc2ccc(Br)cc12`, the “activity change, negative = inhibition” value was -1.12%.
In the case of `COc1cc2[nH]c(=O)n(Cc3ccc(C(=O)NC4CCN(Cc5ccccc5)CC4)cc3)c(=O)c2cc1OC`, the Potency was 13.1 µM (active).
With `O=C(Nc1ccccc1Cl)Nc1cccc2cccnc12` the “activity change, negative = inhibition” value was 33.3%.
For `O=C(CCN1C(=O)C2C3CCC(C3)C2C1=O)Nc1ccc(Cl)cc1Cl` (stereo not given), the “activity change, negative = inhibition” value was 4.37%.
With `COC(=O)C1=C(Nc2ccc(C)cc2)C=C(C)C(C(=O)OC)C1c1ccc(F)cc1` (stereo not given) the Potency was 3.7 µM (active).
For `CCNS(=O)(=O)c1ccc(CCC(=O)N2CCN(c3ccc(OC)cc3)CC2)cc1`, the “activity change, negative = inhibition” value was 1.74%.
For `O=C(NCCCN1CCCC1=O)c1cccc(S(=O)(=O)NCc2ccccc2)c1`, the “activity change, negative = inhibition” value was 2.77%.
In the case of `COc1cc(N2CCCC2)c(OC)cc1/C=C(/C#N)c1cccc(Br)c1`, the Potency was 14.7 µM (active).
For `COc1ccc2oc(=N)c(C(=O)Nc3ccc(Br)cc3)cc2c1`, the “activity change, negative = inhibition” value was -3.78%.
For `COc1ccc(S(=O)(=O)Nc2cc(C)on2)cc1NC(C)=O`, the “activity change, negative = inhibition” value was -8.24%.
For `COc1cccc(/C=C2/SC(=S)N(CC(=O)NC3C=CS(=O)(=O)C3)C2=O)c1` (stereo not given), the “activity change, negative = inhibition” value was 19.3%.
For `Fc1ccc2[nH]c3c(N4CCSCC4)ncnc3c2c1`, the Potency was 4.65 µM (active).
In the case of `COc1ccc(CCNC(=O)CN2CCC(n3nnc4cc(F)ccc43)CC2)cc1OC`, the Potency was 7.38 µM (active).
With `O=C(NCCc1ccccc1Cl)C1CCC(=O)N(CCCc2ccccc2)C1` (stereo not given) the “activity change, negative = inhibition” value was 18%.
For `CC1(C)CC(=O)C=C(Nc2ccccc2)C1`, the “activity change, negative = inhibition” value was -13.2%.
In the case of `CCOC(=O)c1c(-c2cccc(N)c2)cn2ccccc12`, the “activity change, negative = inhibition” value was 10.1%.
With `COc1ccc(Cl)cc1C(=O)NCc1cn(C)nc1C` the “activity change, negative = inhibition” value was 16.2%.
In the case of `COc1ccc(NC2CCCN(C(=O)c3ccncc3)C2)cc1` (stereo not given), the “activity change, negative = inhibition” value was -18.3%.
For `O=C(Nc1cccc(S(=O)(=O)NC2=NCCC2)c1)C1CCCCC1`, the “activity change, negative = inhibition” value was -2.52%.
For `COc1ccc(/C=C(/NC(=O)c2ccccc2)C(=O)Nc2cccc(C(=O)O)c2)cc1`, the “activity change, negative = inhibition” value was 2.11%.
With `CC(C)Oc1ccc(C(CC(=O)N2CCOCC2)C(C)C)cc1` (stereo not given) the “activity change, negative = inhibition” value was -14.2%.
In the case of `CC(C)(C)c1ccc(NC(=O)COC(=O)CCc2nc3ccccc3c(=O)[nH]2)cc1`, the “activity change, negative = inhibition” value was 36.9%.
In the case of `O=C(CN1C(=O)S/C(=C\c2ccccc2F)C1=O)NCCCn1ccnc1`, the “activity change, negative = inhibition” value was -4.46%.
For `Cc1ccc(S(=O)(=O)N(C)C)cc1NC(=O)COC(=O)/C=C/c1cccs1`, the “activity change, negative = inhibition” value was 7.2%.
In the case of `Cc1ccc2nc(NC3=NCN(CCc4ccccc4)CN3)nc(C)c2c1`, the “activity change, negative = inhibition” value was 0%.
With `Cc1ccc(OCC(=O)NCCCNC(=O)c2ccco2)cc1C` the “activity change, negative = inhibition” value was -9.91%.
With `COc1ccc(C(=O)/C=C/c2cccnc2)c(OC)c1` the Potency was 11.7 µM (active).
In the case of `O=C(NCCCN1CCCC1=O)c1ccc(S(=O)(=O)Nc2ccccc2)cc1`, the “activity change, negative = inhibition” value was -8.62%.
With `Cc1cc(Nc2ccc(Br)cc2F)n2ncnc2n1` the “activity change, negative = inhibition” value was 21.5%.
With `CCc1ccc(OCC(=O)OC(C)C(=O)NC2CC2)cc1` (stereo not given) the “activity change, negative = inhibition” value was 75.2%.
In the case of `COc1ccc(OC)c(S(=O)(=O)n2c([N+](=O)[O-])cnc2C)c1`, the “activity change, negative = inhibition” value was 17.9%.
With `COc1cc(C(=O)N(C)Cc2cccc(OC)c2OC)ccc1OCC(=O)Nc1cccc(C(F)(F)F)c1` the Potency was 11.7 µM (active).

— PubChem BioAssay AID504832 (National Center for Advancing Translational Sciences (NCATS), 2011)
On the % scale 0 is the no-effect control and ±100 the full control effect; potency means the concentration at half of the fitted maximal effect.
